PubChem BioAssay (NCATS)
Values without a mark were called inactive.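 The calls were made as follows: active = compounds whose dose series gives a full or clear partial fitted curve of increased nuclear translocation; inconclusive = weak partial curve or effect only at the top dose; inactive = no dose-dependent translocation response.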
Potency is read from the fitted curve at half-maximal effect.

What follows are compounds tested against Glucocorticoid receptor (Homo sapiens) (UniProt P04150) (assay: GR-GFP Redistribution (AID 450)). Conditions: U2OS GR-GFP nuclear translocation, laser cytometry, 2 h; series mostly up to 20.6 µM.
Chain of Glucocorticoid receptor (Homo sapiens) (P04150 whole entry, looked up): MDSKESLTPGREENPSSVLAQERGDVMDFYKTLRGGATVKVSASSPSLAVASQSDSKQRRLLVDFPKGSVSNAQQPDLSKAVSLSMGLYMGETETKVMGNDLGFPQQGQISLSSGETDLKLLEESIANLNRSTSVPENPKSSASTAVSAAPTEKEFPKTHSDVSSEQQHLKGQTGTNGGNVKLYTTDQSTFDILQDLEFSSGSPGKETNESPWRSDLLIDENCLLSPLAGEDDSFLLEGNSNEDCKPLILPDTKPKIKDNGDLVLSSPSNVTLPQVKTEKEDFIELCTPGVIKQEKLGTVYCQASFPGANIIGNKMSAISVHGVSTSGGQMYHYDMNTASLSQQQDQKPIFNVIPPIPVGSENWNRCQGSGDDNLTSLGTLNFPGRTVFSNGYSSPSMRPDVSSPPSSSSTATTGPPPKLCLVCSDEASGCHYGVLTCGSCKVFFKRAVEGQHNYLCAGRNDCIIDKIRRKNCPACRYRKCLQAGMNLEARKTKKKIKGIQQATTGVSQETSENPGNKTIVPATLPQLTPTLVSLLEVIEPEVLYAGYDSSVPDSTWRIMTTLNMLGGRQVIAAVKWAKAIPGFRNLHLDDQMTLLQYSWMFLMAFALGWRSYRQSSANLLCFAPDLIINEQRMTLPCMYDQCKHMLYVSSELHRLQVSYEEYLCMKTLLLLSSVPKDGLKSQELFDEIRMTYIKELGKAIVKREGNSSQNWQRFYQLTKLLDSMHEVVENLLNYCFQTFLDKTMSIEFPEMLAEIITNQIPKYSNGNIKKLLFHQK
For `CCCCNC1=C(Br)C(=O)CC(C)(C)C1`, the Potency was over 20.6 µM.
For `O=C(CN1CCc2[nH]c3ccccc3c2C1)N1CCCCC1`, the Potency was over 20.6 µM.
With `CCCc1cc(=O)oc2c(CN3CCCC3)c(O)c(Cl)cc12` the Potency was over 20.6 µM.
In the case of `CC(C)Cc1nc(N2CCN(C(=O)Cc3ccccc3)CC2)c(C#N)c2c1COC(C)(C)C2`, the Potency is reported as over 20.6 µM.
In the case of `O=S(=O)(c1ccc(Cl)cc1)N1CCC(N2CCCCCC2)CC1`, the Potency is reported as over 20.6 µM.
Work on `Cc1ccccc1OCc1nc2ccccc2c(=O)n1NC(=O)c1ccco1` yielded a Potency of over 20.6 µM.
With `Cc1cc(C)n(CC2CC(=O)N(c3ccc(F)c(Cl)c3)C2=O)n1` (centres undefined) the Potency was over 20.6 µM.
`CN1CCN(c2nc3c(c(=O)n(C)c(=O)n3C)n2Cc2cccc3ccccc23)CC1` was tested, and the Potency was over 20.6 µM.
`O=C(c1ccc(F)cc1)N1CCC(N2CCCCCC2)CC1` was tested, and the Potency was over 20.6 µM.
`N#CCSc1nc2c(cc1C#N)CCCCCC2` gave a Potency of over 20.6 µM.
With `CCCCCc1ccc(-c2ccc(=O)[nH]n2)cc1` the Potency was over 20.6 µM.
In the case of `COc1ccc(CCn2c(=N)c(C(=O)NCc3ccco3)cc3c(=O)n4ccccc4nc32)cc1`, the Potency is reported as over 20.6 µM.
`CC1CCc2cc(F)cc3c(O)c(C(=O)NCc4ccco4)c(=O)n1c23` (centres undefined) was tested, and the Potency was over 20.6 µM.
`COc1ccc(C2C(C#N)=C(SC)NC3=C2C(=O)CC(C)(C)C3)cc1` (centres undefined) showed a Potency of over 20.6 µM.
`CCOC(=O)COn1c(=O)c(-c2ccco2)[n+]([O-])c2ccccc21` gave a Potency of over 20.6 µM.
With `COCCCn1cnc2c(c1=O)c1nc3ccccc3nc1n2CCc1ccccc1` the Potency was over 20.6 µM.
`C=CCn1c(=S)[nH]c2nc3c(cc2c1=O)CCCC3` showed a Potency of over 20.6 µM.
`Nc1c2c(nc3ccccc13)N(C1CCCCC1)CC2` showed a Potency of over 20.6 µM.
Compound `CCOC(=O)/C(C#N)=C1\Nc2ccccc2N=C1N(CC(C)C)CC(C)C` has a Potency of over 20.6 µM.
In the case of `CCN1CC2=C(OC(N)=C(C#N)C2c2ccccc2)/C(=C\c2ccccc2)C1` (centres undefined), the Potency is reported as over 20.6 µM.
`CC1(C)Cc2c(sc(NC(=O)c3ccc(Br)o3)c2C#N)CO1` gave a Potency of over 20.6 µM.
`Cc1ccc(/C(O)=C2/C(=O)C(=O)N(Cc3ccco3)C2c2cccs2)cc1` (centres undefined) gave a Potency of over 20.6 µM.
For `CCO/C(C)=N/n1c2nc3ccccc3nc2c2c(=O)n(Cc3ccccc3Cl)c(C)nc21`, the Potency was over 20.6 µM.
`CC(C)C(=O)N1CCN(c2nc(-c3ccccc3)c3c(c2C#N)CCCC3)CC1` gave a Potency of over 20.6 µM.
With `N#Cc1nc(COc2ccccc2Cl)oc1NCc1ccc(F)cc1` the Potency was over 20.6 µM.
In the case of `CCC(C)Nc1nc(-c2cccc(OC)c2O)nc2ccccc12` (centres undefined), the Potency is reported as over 20.6 µM.
Compound `Nc1ccc2c(c1)N1CCN=C1S2` has a Potency of over 20.6 µM.
`CC1CN(C2CCN(C(=O)c3ccccc3)CC2)CC(C)O1` (centres undefined) was tested, and the Potency was over 20.6 µM.
With `Nc1ccc2oc(-c3cc(Br)ccc3Cl)nc2c1` the Potency was over 20.6 µM.
With `COc1cccc(C(=O)OCCN(C)C(C)(C)C)c1` the Potency was over 20.6 µM.
Compound `Cc1ccc(-n2ncc3c(N4CCC(C(N)=O)CC4)ncnc32)c(C)c1` has a Potency of over 20.6 µM.
With `CC1(C)Cc2c(sc3nc(SCC#N)n(C4CCCCC4)c(=O)c23)CO1` the Potency was over 20.6 µM.
Compound `CCOc1ccc(/C(O)=C2/C(=O)C(=O)N(c3nc(C)c(C)s3)C2c2ccco2)cc1` (centres undefined) has a Potency of over 20.6 µM.
`COC(=O)c1ccc(C2C(C(=O)c3cc4ccccc4o3)=C(O)C(=O)N2CCCN(C)C)cc1` (centres undefined) was tested, and the Potency was over 20.6 µM.
`Cc1nc(N2CCN(Cc3ccccc3)CC2)c(C#N)c2c1COC(C)(C)C2` showed a Potency of over 20.6 µM.
For `O=S(=O)(c1cccc(-c2csc(-c3ccccc3)n2)c1)N1CCOCC1`, the Potency was over 20.6 µM.
`CCCCc1c(O)nc(SCCN(C)C)n(-c2ccccc2)c1=O` gave a Potency of over 20.6 µM.
`N#Cc1cc(Oc2cccc3cccnc23)c(-n2nnc3ccccc32)cc1C#N` showed a Potency of over 20.6 µM.
In the case of `N#Cc1c(-c2ccccc2Cl)cc(C2CC2)nc1N`, the Potency is reported as over 20.6 µM.
